For orientation: inhibition means the relative decrease from the control value, in per cent.

Molecules are shown by their SMILES.

Drawing on ChEMBL document CHEMBL1961873, “Compounds: GSK PKIS; Assays: Nanosyn kinase panel” (2012), this text covers inhibition for two compounds.

Test [1] has as its target T1, Inhibitor of nuclear factor kappa-B kinase subunit epsilon (Homo sapiens) (UniProt Q14164).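 Further: reported values are averaged percent inhibition figures against human IKKε.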
T1 sequence (whole entry): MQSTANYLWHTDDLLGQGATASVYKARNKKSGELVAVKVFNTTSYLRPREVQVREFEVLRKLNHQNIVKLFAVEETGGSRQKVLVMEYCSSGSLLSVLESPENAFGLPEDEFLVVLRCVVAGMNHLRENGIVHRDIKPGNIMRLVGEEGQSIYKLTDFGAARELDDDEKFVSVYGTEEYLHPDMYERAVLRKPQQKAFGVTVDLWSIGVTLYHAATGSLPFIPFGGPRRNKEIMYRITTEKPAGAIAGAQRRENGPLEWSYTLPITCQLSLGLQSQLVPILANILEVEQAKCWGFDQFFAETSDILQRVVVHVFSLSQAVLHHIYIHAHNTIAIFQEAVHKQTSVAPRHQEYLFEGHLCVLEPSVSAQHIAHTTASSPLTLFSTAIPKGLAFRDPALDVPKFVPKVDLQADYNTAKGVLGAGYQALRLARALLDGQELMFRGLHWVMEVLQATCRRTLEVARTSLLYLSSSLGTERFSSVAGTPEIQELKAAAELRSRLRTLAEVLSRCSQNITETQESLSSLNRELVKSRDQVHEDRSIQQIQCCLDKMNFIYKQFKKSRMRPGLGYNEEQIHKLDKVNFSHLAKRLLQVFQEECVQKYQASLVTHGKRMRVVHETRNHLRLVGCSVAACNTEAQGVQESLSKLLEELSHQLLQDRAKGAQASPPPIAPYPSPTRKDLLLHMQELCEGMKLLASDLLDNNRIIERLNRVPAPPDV
The conditions noted are these: at 1 µM.

For test [2], the target named is T2, Serine/threonine-protein kinase Nek1 (Homo sapiens) (UniProt Q96PY6).
T2 sequence (whole entry): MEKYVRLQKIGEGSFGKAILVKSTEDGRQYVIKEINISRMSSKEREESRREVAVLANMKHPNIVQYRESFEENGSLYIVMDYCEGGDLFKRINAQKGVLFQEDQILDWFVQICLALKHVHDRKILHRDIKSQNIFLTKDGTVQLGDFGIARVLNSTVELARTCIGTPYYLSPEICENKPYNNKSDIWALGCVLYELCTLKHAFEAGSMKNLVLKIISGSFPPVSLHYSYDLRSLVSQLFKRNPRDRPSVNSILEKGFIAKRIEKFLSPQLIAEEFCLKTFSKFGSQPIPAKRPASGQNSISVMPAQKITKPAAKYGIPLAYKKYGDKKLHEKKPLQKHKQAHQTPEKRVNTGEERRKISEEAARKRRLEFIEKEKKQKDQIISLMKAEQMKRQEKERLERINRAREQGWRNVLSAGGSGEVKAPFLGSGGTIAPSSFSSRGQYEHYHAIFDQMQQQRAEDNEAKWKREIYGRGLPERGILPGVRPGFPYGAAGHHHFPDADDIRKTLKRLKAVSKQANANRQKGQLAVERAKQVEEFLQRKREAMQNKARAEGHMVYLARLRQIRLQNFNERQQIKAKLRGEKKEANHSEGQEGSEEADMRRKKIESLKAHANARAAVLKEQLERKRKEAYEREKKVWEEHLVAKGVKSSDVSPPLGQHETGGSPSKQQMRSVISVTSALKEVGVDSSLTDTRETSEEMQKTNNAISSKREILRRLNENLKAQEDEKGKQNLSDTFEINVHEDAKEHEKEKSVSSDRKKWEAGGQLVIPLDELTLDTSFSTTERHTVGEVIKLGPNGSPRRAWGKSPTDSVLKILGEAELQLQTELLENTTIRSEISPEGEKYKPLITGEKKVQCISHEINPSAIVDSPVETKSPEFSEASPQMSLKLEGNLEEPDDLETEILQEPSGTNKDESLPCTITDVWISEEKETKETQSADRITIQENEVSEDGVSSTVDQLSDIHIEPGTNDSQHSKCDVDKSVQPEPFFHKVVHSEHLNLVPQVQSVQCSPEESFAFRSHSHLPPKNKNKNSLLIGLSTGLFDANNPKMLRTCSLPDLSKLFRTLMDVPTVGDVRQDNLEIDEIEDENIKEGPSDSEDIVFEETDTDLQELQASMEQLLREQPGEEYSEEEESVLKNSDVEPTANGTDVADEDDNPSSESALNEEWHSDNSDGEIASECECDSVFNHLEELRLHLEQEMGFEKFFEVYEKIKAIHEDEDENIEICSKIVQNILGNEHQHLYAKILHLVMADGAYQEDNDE
The conditions noted are these: at 0.1 µM.

The target in test [3] is T2, Serine/threonine-protein kinase Nek1 (Homo sapiens). The conditions noted are these: at 1 µM.
The target in test [4] is T3, Serine/threonine-protein kinase Nek2 (Homo sapiens) (UniProt P51955).
T3 sequence (whole entry): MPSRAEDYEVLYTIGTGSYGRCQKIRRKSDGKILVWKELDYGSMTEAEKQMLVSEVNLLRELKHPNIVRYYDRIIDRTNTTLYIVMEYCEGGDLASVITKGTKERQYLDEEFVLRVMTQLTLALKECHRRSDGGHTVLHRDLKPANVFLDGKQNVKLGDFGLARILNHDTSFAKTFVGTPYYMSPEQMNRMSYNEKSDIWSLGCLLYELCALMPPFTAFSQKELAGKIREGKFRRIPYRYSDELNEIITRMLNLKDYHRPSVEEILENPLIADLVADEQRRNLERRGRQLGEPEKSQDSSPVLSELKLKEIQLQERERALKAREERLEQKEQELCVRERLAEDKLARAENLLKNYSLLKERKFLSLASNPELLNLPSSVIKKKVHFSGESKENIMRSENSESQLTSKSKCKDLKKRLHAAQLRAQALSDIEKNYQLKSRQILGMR
The settings on record: at 0.1 µM.

The target in test [5] is T3, Serine/threonine-protein kinase Nek2 (Homo sapiens). The settings on record: at 1 µM.
Test [6] concerns the target Serine/threonine-protein kinase Nek6 (Homo sapiens) (UniProt Q9HC98). The conditions noted are these: at 0.1 µM.
For test [7] the target is unchanged. The conditions noted are these: at 1 µM.
Test [8] addresses Serine/threonine-protein kinase Nek7 (Homo sapiens) (UniProt Q8TDX7). The conditions noted are these: at 0.1 µM.
Test [9] shares this target. The conditions noted are these: at 1 µM.
In test [10] the target is T4, Serine/threonine-protein kinase Nek9 (Homo sapiens) (UniProt Q8TD19).
T4 sequence (whole entry): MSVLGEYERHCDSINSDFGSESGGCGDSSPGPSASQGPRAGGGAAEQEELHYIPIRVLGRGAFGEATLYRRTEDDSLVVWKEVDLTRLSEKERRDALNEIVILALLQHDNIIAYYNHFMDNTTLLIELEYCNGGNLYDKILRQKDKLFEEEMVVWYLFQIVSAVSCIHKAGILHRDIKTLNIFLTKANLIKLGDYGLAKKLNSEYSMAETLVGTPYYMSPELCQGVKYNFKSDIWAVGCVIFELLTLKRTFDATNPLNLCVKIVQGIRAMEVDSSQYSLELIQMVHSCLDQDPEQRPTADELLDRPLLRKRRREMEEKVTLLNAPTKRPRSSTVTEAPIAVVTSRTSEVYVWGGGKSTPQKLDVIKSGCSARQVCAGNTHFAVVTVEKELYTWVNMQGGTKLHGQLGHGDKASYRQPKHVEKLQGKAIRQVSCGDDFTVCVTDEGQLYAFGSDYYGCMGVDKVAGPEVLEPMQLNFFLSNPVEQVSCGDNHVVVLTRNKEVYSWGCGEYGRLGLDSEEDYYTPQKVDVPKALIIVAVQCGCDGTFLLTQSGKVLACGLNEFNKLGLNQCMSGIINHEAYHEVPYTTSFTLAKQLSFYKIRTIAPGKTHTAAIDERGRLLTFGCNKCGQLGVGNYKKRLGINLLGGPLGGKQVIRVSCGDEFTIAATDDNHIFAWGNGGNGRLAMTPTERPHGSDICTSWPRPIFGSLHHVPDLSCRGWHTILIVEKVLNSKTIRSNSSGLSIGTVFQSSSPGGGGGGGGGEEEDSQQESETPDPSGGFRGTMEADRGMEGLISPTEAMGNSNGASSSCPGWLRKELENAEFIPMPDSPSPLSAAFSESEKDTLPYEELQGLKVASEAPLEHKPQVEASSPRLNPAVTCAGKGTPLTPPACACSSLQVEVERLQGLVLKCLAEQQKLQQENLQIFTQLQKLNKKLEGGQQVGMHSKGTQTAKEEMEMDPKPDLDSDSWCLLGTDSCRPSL
The settings on record: at 0.1 µM.

Test [11] addresses T4, Serine/threonine-protein kinase Nek9 (Homo sapiens). The settings on record: at 1 µM.
For test [12], the target named is Serine/threonine-protein kinase PLK1 (Homo sapiens) (UniProt P53350). The conditions noted are these: at 0.1 µM.
Serine/threonine-protein kinase PLK1 (Homo sapiens), sequence (P53350 whole entry): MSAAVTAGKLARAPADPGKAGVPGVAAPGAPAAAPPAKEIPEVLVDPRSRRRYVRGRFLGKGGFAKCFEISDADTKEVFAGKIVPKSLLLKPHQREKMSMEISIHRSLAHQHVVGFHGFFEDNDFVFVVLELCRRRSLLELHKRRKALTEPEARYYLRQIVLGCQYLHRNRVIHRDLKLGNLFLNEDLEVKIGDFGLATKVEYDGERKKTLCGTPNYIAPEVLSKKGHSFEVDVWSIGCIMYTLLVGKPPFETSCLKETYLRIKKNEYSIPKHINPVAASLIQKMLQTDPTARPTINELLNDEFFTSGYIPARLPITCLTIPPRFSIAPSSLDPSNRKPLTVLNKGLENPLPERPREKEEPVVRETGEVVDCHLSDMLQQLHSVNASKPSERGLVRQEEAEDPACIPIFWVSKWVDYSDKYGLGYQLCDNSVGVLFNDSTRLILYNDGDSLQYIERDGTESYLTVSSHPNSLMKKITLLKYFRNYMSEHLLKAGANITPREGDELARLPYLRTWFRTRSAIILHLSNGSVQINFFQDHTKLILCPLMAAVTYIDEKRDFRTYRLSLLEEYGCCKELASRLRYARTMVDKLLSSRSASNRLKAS
Test [13] has the same target. The conditions noted are these: at 1 µM.
For test [14], the target named is T5, Dual specificity protein kinase TTK (Homo sapiens) (UniProt P33981).
T5 sequence (whole entry): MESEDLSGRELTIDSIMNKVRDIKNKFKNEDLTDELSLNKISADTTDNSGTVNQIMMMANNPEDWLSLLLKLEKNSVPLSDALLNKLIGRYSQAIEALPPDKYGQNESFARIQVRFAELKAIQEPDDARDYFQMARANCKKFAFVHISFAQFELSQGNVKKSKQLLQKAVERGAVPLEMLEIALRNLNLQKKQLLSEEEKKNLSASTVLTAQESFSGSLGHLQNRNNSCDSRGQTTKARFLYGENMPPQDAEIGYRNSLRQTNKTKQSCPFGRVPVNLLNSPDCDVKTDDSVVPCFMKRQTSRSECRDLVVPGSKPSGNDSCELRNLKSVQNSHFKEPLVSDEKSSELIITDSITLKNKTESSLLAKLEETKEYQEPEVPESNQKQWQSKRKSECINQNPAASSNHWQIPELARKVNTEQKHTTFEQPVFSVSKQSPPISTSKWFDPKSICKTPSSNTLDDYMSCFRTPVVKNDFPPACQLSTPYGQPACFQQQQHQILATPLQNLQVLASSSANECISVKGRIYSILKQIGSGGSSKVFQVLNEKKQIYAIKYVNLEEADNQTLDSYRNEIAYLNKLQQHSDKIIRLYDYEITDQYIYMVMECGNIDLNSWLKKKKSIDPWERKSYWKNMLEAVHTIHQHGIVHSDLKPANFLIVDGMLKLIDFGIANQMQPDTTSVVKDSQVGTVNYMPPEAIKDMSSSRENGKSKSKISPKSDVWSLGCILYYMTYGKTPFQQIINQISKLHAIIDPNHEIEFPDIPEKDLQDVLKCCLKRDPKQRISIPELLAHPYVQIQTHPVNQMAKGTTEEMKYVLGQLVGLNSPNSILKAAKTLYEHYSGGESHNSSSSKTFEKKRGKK
The settings on record: at 0.1 µM.

Test [15] deals with T6, Receptor-type tyrosine-protein kinase FLT3 (Homo sapiens), P36888 [D835Y].
T6 sequence (whole entry): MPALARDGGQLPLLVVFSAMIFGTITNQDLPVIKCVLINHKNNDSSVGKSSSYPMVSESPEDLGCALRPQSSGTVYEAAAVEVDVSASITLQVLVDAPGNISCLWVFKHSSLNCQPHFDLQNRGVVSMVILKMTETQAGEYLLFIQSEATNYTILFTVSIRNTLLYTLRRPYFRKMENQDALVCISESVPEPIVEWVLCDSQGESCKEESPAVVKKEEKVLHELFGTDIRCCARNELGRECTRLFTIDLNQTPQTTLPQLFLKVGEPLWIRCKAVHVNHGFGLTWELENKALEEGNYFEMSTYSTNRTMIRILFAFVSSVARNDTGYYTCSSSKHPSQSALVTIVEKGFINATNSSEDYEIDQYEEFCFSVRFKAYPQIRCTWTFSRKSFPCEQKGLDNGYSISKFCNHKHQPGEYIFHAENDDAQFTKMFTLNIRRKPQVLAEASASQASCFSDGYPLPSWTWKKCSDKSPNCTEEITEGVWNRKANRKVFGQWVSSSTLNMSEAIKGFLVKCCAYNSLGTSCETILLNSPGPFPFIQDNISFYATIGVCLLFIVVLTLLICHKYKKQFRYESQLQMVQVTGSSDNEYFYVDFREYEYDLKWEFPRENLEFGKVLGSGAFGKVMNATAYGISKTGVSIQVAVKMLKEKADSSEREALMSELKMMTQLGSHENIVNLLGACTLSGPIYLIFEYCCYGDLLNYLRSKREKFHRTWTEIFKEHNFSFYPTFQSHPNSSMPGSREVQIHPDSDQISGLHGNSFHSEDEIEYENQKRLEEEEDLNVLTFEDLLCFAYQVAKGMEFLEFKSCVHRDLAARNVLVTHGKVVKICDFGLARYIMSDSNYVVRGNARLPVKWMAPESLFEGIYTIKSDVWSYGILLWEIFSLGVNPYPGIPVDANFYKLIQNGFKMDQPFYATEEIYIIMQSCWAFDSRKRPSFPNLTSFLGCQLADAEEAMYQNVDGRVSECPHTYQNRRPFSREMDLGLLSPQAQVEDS
The settings on record: at 1 µM.

The target of test [16] is Vascular endothelial growth factor receptor 3 (Homo sapiens) (UniProt P35916). The conditions noted are these: at 0.1 µM.
Vascular endothelial growth factor receptor 3 (Homo sapiens), sequence (P35916 whole entry): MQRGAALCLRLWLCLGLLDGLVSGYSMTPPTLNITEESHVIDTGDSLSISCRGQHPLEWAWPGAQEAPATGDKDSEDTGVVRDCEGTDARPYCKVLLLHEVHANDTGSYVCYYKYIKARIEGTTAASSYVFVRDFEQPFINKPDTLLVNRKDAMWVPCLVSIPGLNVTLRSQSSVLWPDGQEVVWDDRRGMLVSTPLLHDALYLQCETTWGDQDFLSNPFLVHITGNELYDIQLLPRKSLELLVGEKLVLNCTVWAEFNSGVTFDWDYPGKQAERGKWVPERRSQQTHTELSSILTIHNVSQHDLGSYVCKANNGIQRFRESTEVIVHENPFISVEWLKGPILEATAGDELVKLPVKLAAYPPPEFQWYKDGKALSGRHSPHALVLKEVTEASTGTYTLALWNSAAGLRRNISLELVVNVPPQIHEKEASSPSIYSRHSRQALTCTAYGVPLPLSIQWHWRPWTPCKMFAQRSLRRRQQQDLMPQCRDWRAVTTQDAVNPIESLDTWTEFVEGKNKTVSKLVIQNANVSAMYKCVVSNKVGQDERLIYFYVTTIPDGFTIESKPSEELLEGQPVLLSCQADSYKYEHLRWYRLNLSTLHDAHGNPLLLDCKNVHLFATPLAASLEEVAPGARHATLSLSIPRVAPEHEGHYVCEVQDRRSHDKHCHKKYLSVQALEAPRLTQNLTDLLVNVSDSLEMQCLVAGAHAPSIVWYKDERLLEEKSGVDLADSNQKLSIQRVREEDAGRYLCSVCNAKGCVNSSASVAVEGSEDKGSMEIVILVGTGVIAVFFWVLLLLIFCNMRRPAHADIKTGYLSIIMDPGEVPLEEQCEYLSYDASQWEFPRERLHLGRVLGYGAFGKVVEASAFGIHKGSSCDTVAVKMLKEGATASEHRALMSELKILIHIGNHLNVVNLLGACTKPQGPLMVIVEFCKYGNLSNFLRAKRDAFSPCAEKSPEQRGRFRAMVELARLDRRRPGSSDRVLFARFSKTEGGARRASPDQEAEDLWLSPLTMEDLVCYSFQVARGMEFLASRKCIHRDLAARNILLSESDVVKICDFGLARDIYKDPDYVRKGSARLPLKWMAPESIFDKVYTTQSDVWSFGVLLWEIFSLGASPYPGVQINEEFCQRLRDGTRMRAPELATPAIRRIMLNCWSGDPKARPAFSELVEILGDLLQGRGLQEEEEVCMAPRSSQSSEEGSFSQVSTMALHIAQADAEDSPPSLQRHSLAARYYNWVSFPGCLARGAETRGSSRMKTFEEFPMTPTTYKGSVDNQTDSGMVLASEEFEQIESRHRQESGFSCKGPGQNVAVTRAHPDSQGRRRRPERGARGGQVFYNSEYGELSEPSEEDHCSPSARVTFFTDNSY
Test [17] has the same target. The settings on record: at 1 µM.
Test [18] deals with Macrophage colony-stimulating factor 1 receptor (Homo sapiens) (UniProt P07333). The conditions noted are these: at 0.1 µM.
Macrophage colony-stimulating factor 1 receptor (Homo sapiens), sequence (P07333 whole entry): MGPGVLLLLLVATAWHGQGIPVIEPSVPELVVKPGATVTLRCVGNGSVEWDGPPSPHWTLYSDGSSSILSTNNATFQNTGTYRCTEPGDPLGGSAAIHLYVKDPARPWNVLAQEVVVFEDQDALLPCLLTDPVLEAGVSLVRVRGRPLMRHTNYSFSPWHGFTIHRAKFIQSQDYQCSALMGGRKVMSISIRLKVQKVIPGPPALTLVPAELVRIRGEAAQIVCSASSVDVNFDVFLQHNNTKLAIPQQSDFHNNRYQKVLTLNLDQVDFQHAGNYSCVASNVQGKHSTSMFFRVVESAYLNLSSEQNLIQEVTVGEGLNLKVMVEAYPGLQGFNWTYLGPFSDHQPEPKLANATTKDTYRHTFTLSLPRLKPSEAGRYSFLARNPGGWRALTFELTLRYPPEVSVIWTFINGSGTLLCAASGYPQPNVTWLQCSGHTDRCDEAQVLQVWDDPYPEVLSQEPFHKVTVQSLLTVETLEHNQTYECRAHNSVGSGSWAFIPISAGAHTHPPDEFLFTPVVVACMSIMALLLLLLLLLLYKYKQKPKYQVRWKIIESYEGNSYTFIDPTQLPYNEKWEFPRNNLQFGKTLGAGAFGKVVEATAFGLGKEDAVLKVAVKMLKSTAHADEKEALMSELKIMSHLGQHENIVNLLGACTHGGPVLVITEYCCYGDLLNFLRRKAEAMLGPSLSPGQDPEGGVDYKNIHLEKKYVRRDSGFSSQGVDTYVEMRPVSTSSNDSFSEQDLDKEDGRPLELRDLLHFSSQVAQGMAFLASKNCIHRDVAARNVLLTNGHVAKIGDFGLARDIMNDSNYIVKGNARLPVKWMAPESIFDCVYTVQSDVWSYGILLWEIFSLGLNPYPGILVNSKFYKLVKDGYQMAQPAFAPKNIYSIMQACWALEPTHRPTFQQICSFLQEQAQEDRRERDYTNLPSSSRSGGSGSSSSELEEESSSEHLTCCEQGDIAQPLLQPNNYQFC
Test [19] shares this target. The conditions noted are these: at 1 µM.
For test [20], the target named is Tyrosine-protein kinase Fyn (Homo sapiens) (UniProt P06241). The settings on record: at 0.1 µM.
Tyrosine-protein kinase Fyn (Homo sapiens), sequence (P06241 2-537 limits assumed): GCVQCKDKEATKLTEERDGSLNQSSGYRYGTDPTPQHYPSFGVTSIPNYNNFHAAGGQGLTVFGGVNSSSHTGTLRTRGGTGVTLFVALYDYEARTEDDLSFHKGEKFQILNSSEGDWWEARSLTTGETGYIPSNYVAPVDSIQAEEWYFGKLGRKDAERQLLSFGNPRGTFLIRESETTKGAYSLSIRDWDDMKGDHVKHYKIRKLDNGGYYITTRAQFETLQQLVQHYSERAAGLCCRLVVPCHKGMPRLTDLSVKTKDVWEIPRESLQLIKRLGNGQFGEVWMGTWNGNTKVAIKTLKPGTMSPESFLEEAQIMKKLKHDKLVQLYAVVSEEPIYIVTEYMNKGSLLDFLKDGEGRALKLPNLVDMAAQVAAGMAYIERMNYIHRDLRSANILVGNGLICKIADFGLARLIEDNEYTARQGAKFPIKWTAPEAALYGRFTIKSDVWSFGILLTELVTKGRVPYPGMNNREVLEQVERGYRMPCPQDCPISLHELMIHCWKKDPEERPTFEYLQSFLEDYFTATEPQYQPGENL

Serine/threonine-protein kinase Nek7 (Homo sapiens), sequence (Q8TDX7 whole entry, looked up): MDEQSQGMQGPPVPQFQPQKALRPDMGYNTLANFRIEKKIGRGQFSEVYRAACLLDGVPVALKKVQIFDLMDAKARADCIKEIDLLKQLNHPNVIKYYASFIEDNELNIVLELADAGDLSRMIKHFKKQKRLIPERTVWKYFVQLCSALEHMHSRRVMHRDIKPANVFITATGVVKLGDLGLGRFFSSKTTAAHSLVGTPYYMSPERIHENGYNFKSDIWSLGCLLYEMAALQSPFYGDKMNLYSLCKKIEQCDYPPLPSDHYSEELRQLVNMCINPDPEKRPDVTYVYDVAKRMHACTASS
Serine/threonine-protein kinase Nek6 (Homo sapiens), sequence (Q9HC98 whole entry): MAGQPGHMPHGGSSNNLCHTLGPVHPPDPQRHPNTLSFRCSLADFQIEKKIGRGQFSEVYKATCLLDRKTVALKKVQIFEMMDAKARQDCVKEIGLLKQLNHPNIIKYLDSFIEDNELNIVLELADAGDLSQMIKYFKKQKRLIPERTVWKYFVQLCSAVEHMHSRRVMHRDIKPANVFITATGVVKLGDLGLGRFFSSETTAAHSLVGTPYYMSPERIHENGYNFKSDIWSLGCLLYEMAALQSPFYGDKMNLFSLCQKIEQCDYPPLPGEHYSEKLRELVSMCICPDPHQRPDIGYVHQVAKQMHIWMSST

As to `O=C(O[C@H]1CN[C@H](C#Cc2cc3ncnc(Nc4ccc5c(ccn5Cc5cc(F)ccc5F)c4)c3s2)C1)N1CCOCC1`, the inhibition in [1] stood at 3.8%; in [2] it was 2.94%; in [3], 1.91%; in test [4] it was 2.01%; in [5], 7.68%; in [6], 4.81%. For the same compound, the inhibition was determined as 1.23% in [7]; 4.67% in test [8]; 3.63% in test [9]; 4.24% in test [10]; 12.3% in [11]; 4.51% in test [12]. Moreover, the inhibition is 10.8% in test [13]; 11% in test [14]; -1.27% in test [15]; 4.34% in [16]; 4.77% in test [17]; 2.09% in [18]. The inhibition in test [19] was found to be 15.5%; in test [20], 4.48%.
Take `CNC(=O)c1cncc(/C=C/c2ccccc2C)c1`: the inhibition in test [1] came out at 5.71%; in test [2], 2.13%; in test [3], 4.28%; in [4], 4.96%; in test [5], 5.88%; in test [6] it was 1.4%. Besides, the inhibition in test [7] is 3.73%; in [8], 1.08%; in test [9] it was 4.03%; in test [10], 3.46%; in [11] it was 3.57%; in test [12] it was 4.47%. Further, the inhibition in test [13] was 3.11%; in test [14], 8.61%; in test [15] it was 2.62%; in [16] it was 6.74%; in test [17], 3.1%; in [18], -0.27%. Further, the inhibition is 4.09% in test [19] and -0.42% in test [20].
